From PubChem BioAssay AID1347426 (Functional Genomics Laboratory (NCATS/FGL), 2020) come the findings set out here.

The whole screen tested about 31,000 sequences, of which about 1,400 (4.5%) were called active.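 How the source made its calls: active means median seed-adjusted z-score above 1 or below -1; inactive means the rest.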 The sample as a whole holds a higher share of actives than the screen did.

A short description of this test: Novel Modifiers of Survival Motor Neuron (SMN) Protein: Gene Identification via Genome-wide siRNA Screen.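 Further: luminescence tracks full-length SMN protein made from the SMN2 reporter.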 The following applies: HEK293T SMN2-luciferase reporter, siRNA knockdown, 72 h; actives lie on both sides. Put shortly: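 HEK293T cells stably expressing an SMN2 splicing/cDNA-luciferase reporter were reverse-transfected with a druggable-genome siRNA library and read by luminescence at 72 hours; hits defined by MAD score above 1.0 or below -1.0.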
With GGGAUCUAGUGAAUAAACUTT against EIF2B4, the median seed-adjusted z-score was 0 (inactive).
Turning to GGAUGGACAUGUCAAAUCUTT against RBL1, the median seed-adjusted z-score is -0.0547 (inactive).
As to GAUGUUCCCUAUAUGCAAATT against CLDN10, the median seed-adjusted z-score was 0.0399 (inactive).
To GCUAUUUCCAGCGAAUAUATT against CNOT1 belongs 1.2 (active); to GGCUAACUAUUUUGUCAGATT against ABHD7, -0.301 (inactive); to GGCUGUAAACUGCGCAUCATT against APOBEC2, 0.232 (inactive).
As for CCACUCCAUUGAAGAUGUATT against SREBF1, the median seed-adjusted z-score is -0.0469 (inactive).
Take CCAUCCUGGAAAUACCCUATT against SERPINA12: the median seed-adjusted z-score was -0.382 (inactive).
Take CGAUAUAUGUGAUAUGCGUTT against ZNF740: the median seed-adjusted z-score is -0.914 (inactive).
Consider GCAGCGAGUCAGUAACUUUTT against SUPT4H1, for which the median seed-adjusted z-score was -1.01 (active).
In the case of GCACGCGGCUAUACAAUCATT against SLC25A34, the median seed-adjusted z-score is -0.256 (inactive).
As to ACAUCGUAGUGGGACGAAUTT against EXOSC2, the median seed-adjusted z-score is -0.0798 (inactive).
For the sequence CCAUGUGAGUGUAAGCAGUTT against ZNF490, the median seed-adjusted z-score is 0.00954 (inactive).
As to CCGUUGCUAUGAACAAGUUTT against B4GALT3, the median seed-adjusted z-score was -0.138 (inactive).
For the sequence CAGAUGUUAUGGAUAUAAUTT against L2HGDH, the median seed-adjusted z-score was -0.346 (inactive).
GGACUGUACAACACUCUGATT against TGFB3: the median seed-adjusted z-score was -0.354 (inactive).
On to GGAAAACUCGUGUCCAUCATT against FARP1, for which the median seed-adjusted z-score was -0.487 (inactive).
Regarding GCCCAACAGUCAUUCAACATT against CHMP5, the median seed-adjusted z-score was 0 (inactive).
Take GACGAUGAAUGAAAAGGCATT against NRBP1: the median seed-adjusted z-score was -1.13 (active).
Turning to UGAACUUGAUGAAGGAGAATT against S100A7L2, the median seed-adjusted z-score is 0.283 (inactive).
Consider GCCCUACAUGGUAAAUUCATT against GTDC1, for which the median seed-adjusted z-score was 0.2 (inactive).
With GGACCACAAGGGAAUACAATT against KHDRBS1, the median seed-adjusted z-score was 0.0916 (inactive).
As for AGACUAAACUACUCUCGAATT against WDR46, the median seed-adjusted z-score is -0.136 (inactive).
Regarding GAGAGAUCAUUGCAAAGCATT against HNRNPM, the median seed-adjusted z-score was 0.499 (inactive).
On to GUUUUGACCCUAUAGUUUATT against P2RY5, for which the median seed-adjusted z-score is 0.0278 (inactive).
For CAGUUCCAGAUGAACCAUATT against DHDDS, the median seed-adjusted z-score was 0.0122 (inactive).
As for CUUAGACUGUUUCCACUUATT against PARK2, the median seed-adjusted z-score is 0.146 (inactive).
CAAGACUGCUGAUGAGUUUTT against HSD17B3: the median seed-adjusted z-score was 0.734 (inactive).
As for GAAAUACAAGGAAUCUGAATT against TMTC4, the median seed-adjusted z-score is -1.16 (active).
Turning to CGCACGGACUGUACCAUUUTT against ETV2, the median seed-adjusted z-score is 0 (inactive).
With AGGUCUCAGAUGAAGCGGUTT against PPM1B, the median seed-adjusted z-score was 0 (inactive).
On to CAGUUUAUCUCAGACAUCUTT against CD9, for which the median seed-adjusted z-score was -1.02 (active).
For GGAAUUUUUCGGGUGGUUATT against ELF5, the median seed-adjusted z-score is -0.45 (inactive).
With CCAGAAAGCUUCAUCCACATT against MC1R, the median seed-adjusted z-score was -0.64 (inactive).
On to AGAACUGCGUGACUAUACATT against ZNF417, for which the median seed-adjusted z-score is 0.0205 (inactive).
With AGAGGGCACUGGACCUGAATT against UQCRB, the median seed-adjusted z-score is 0.348 (inactive).
GCAUUCAUCACUUCGAAAATT against BNC2: the median seed-adjusted z-score is -0.0556 (inactive).
On to CAUUCAGCUUGUCACGUCATT against THOC4, for which the median seed-adjusted z-score is -1.54 (active).
Take CAUCUUUCCUAAAGAGUUUTT against POLR2D: the median seed-adjusted z-score is -3.79 (active).
As to GAACUCCAGAGAUCAAUAATT against IL7R, the median seed-adjusted z-score is 0 (inactive).
As to CCAACAAACUCACCAUACATT against KREMEN1, the median seed-adjusted z-score was 0 (inactive).
Take CAGGAGCAGUUAGACUUAATT against DNALI1: the median seed-adjusted z-score was 0.699 (inactive).
On to UGCACAUCAAGUAUCCUAATT against SLC30A10, for which the median seed-adjusted z-score is 0.523 (inactive).
For the sequence CUACUGUCCUGAUGUAUCATT against MYF5, the median seed-adjusted z-score is -0.786 (inactive).
Regarding GAAGCAGAGGACAACAUGATT against SNRPD3, the median seed-adjusted z-score is -2.69 (active).
Take AGACCUAGCUUUAGCACAATT against ZFAND2B: the median seed-adjusted z-score is 0 (inactive).
UCCUCAAGAGUUCACCUAUTT against FCRL2: the median seed-adjusted z-score was -0.294 (inactive).
On to GGGUCAUGUUUGGUUAGAATT against IMMP1L, for which the median seed-adjusted z-score is -0.444 (inactive).
To GACCGACUGCAGAACAAUATT against PDE6B belongs -0.336 (inactive); to CAGAUUACGUGGAACAGGATT against EFTUD2, -1.25 (active).
To AGACAGCUGCGAAUCUGGATT against MEFV belongs 0 (inactive); to GAAAGAUGUUGGGAAUAAATT against ST6GAL2, 0.054 (inactive).
In the case of CAACCACACUAACGAGAUUTT against GLRX, the median seed-adjusted z-score was -0.0561 (inactive).
With CAAGGACACUUCAUCGUGATT against AVPR2, the median seed-adjusted z-score was -0.262 (inactive).
For the sequence GAUCGGCACUUACACCUGUTT against OPHN1, the median seed-adjusted z-score is 0.692 (inactive).
Take GCUCAAAGGUCUCACCUGCTT against SLC35A2: the median seed-adjusted z-score was 1.06 (active).
To CGAUCGCAAGUACCACGAATT against ATP8B1 belongs 0.357 (inactive); to UGAGAUCGCUGUCAUGUUATT against PSMD10, 0.265 (inactive); to GAUGCAUCAUCUGAAUAAATT against CPA6, 0.343 (inactive).
With CGAUUUAUCCGAUGCCCUUTT against CD99, the median seed-adjusted z-score was 0 (inactive).
With CAUUGGAAUUCUUUCAAUATT against APTX, the median seed-adjusted z-score is -0.131 (inactive).
Turning to GGUACGAAUGAAUACCUUUTT against PTPN4, the median seed-adjusted z-score was -0.447 (inactive).
Consider AAAUCCCGGUGAUCAUCGATT against MAP1LC3A, for which the median seed-adjusted z-score was 0 (inactive).
For GCUUGAGUAUAGAUAAAGATT against PAM, the median seed-adjusted z-score is 0 (inactive).
To GCUUCAUUGAGUACGAGAATT against PUF60 belongs 2.26 (active); to GGGUUUUGCUGACAGCUCATT against ZNF48, -0.116 (inactive).
For CAAUGAGUAUGUGACGGAATT against UNC13A, the median seed-adjusted z-score was -2.1 (active).
As for GAACUAUGGUGCUACUGGATT against ZNF449, the median seed-adjusted z-score is 0.178 (inactive).
To GCAGAAAUGACACCAAUAATT against NMB belongs 0.746 (inactive); to GCUGGAAUCUAACAAUAGATT against ROCK2, -0.149 (inactive).
To GGAUGAUGUGAACUACAAATT against PTDSS1 belongs -0.76 (inactive); to GGGUUAAUGUUGAGGAAUUTT against NME7, -0.331 (inactive).
On to CCUCAGUUGGAGUUUCUAATT against TBCEL, for which the median seed-adjusted z-score is 0.567 (inactive).
Take CGUGUUAGUGAAUAAAGUATT against ZNF771: the median seed-adjusted z-score was 0.108 (inactive).
Turning to GAGUUAACGUAUCAGAACATT against LRRFIP1, the median seed-adjusted z-score was -0.181 (inactive).
As for GCAUGGAGCAGAUCGUGUUTT against ITPR3, the median seed-adjusted z-score was -1.28 (active).
To AGGACAAGCUGAAAAUCCATT against ZBTB7C belongs 0.447 (inactive); to CCAGGUGUAUUCAAUGGAATT against FMO3, -0.0769 (inactive).
In the case of CAAUCCUGUAUCUACCGUATT against OVCH1, the median seed-adjusted z-score is 0.0211 (inactive).
As to CAGUCGUCAUAAUACUGCATT against SMC4, the median seed-adjusted z-score is 0.646 (inactive).
For CCUUGAUCAUCGACAUUCUTT against GIT1 the value was -0.307 (inactive); for CCCUCCAAAUAGCAAAUGUTT against PCOLCE2, -1.15 (active); for GGAGGAUCCCAUUAUACUATT against LPA, -0.321 (inactive).
For the sequence GCAUCGUCAAGGAUUGGAATT against ACTR1A, the median seed-adjusted z-score was 1.28 (active).
GUACUUUUGACAACAUUUATT against NAT13: the median seed-adjusted z-score was 0 (inactive).
Regarding CUAUCACUGUCUCAAGUCATT against ITGA10, the median seed-adjusted z-score was 0.378 (inactive).
For GUUUCAUCGUAUAUCAAUATT against HSD17B13 the value was -0.329 (inactive); for GCUGGACCGUAAAAUUGAATT against PSMC4, -0.361 (inactive).
As for CAUUCUCAGUCAUCAUAGATT against ATP8A2, the median seed-adjusted z-score was 0 (inactive).
As to GGACUUGCUGGAAAGCACATT against NCALD, the median seed-adjusted z-score is 0 (inactive).
On to AGAUCUACCCAGACCCGGATT against TRAF4, for which the median seed-adjusted z-score is -1.16 (active).
For the sequence GACCUGAUGUGGAAGCAGATT against QDPR, the median seed-adjusted z-score was -0.734 (inactive).
For the sequence CCAAGAACCCGGAGAAGUATT against EXOC7, the median seed-adjusted z-score is -0.231 (inactive).
For UGAUGAAUGUUAUCGAGAATT against RFC2 the value was 0.00126 (inactive); for CCAAGUCCCAUACAACAAATT against C1S, -0.561 (inactive); for GACUGUCGCUGGUUGGAGATT against ACPT, -0.114 (inactive).
As to GAGGUUUUAUAUAACCGAUTT against SMC6, the median seed-adjusted z-score is 0.227 (inactive).
To GGACAAGAAUUUUGCCUUUTT against U2AF2 belongs 2.14 (active).
Take GAAGAUUGGUGAUCUAGGATT against WNK3: the median seed-adjusted z-score is -0.466 (inactive).
On to GCUUGGAGGAUUUCAUGGATT against POFUT1, for which the median seed-adjusted z-score is 0 (inactive).
Turning to CGAGCUACAGGAACAUCUUTT against LSS, the median seed-adjusted z-score is -0.302 (inactive).
For GGGCCGCUUUAGAAAGGUATT against SNX1 the value was 0.0261 (inactive); for CGUUCUAUCAACAAACUCATT against EIF2S1, -0.175 (inactive); for GGAGAUUCCAUAAGACAAUTT against ZNF114, -0.303 (inactive).
Consider GAGUCGGAGUCGAAGUAGATT against NKTR, for which the median seed-adjusted z-score was -1.1 (active).
For GGGCUGCACCAAAGCCUAUTT against KLF14 the value was 0.0241 (inactive); for GGCUGUAACGUGAACAUCATT against DAPK1, 0.27 (inactive); for GGACUUAAGCGACAACGCATT against RANGAP1, -0.0379 (inactive).
